Among the data in PubChem BioAssay (NCATS) are Potency values, retold here.

The nature of experiment [1]: qHTS for Inhibitors of the Functional Ribonucleoprotein Complex (vRNP) of Lymphocytic Choriomeningitis Arenaviruses (LCMV): Viability assay - alamar blue signal for LCMV Primary Screen (AID 1347085; calls by dose curve; tested in HEK293 reporter line; further: nearly all actives have a fitted effect of over 80% in size).
Experiment [2] is described as follows: qHTS for Inhibitors of the Functional Ribonucleoprotein Complex (vRNP) of Lassa (LASV) Arenavirus: Viability assay - alamar blue signal for LASV Primary Screen (AID 1347083; calls by dose curve; tested in HEK293 reporter line; further: nearly all actives have a fitted effect of over 80% in size).
Experiment [3] deals with Nucleoprotein (Lymphocytic choriomeningitis virus (strain Armstrong)) (UniProt P09992). Nature of the experiment: qHTS for Inhibitors of the Functional Ribonucleoprotein Complex (vRNP) of Lymphocytic Choriomeningitis Arenaviruses (LCMV): LCMV Primary Screen - GLuc reporter signal (AID 1347086; calls by dose curve; further: nearly all actives have a fitted effect of over 70% in size). (In general: qHTS replaces the single test concentration by a dilution series.)
Sequence of Nucleoprotein (Lymphocytic choriomeningitis virus (strain Armstrong)) (P09992 whole entry, looked up): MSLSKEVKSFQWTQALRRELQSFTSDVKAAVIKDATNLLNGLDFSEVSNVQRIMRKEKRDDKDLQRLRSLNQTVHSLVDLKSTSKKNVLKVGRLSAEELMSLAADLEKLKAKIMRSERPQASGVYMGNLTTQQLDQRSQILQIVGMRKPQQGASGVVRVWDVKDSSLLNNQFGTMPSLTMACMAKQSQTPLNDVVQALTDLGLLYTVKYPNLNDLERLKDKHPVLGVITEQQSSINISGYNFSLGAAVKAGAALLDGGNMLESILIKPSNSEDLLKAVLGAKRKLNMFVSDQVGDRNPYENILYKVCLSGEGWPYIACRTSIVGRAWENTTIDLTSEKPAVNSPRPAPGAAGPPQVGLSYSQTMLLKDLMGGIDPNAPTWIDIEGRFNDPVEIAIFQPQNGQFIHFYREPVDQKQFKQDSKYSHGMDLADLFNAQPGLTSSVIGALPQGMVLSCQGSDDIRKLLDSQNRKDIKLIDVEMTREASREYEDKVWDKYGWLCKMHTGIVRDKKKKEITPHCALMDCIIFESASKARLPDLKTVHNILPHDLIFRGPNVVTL

Experiment [4] is described as follows: qHTS of pediatric cancer cell lines to identify multiple opportunities for drug repurposing: Primary screen for SJ-GBM2 cells (AID 1347091). In short, it runs like this:
(§1)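 Cell viability, CellTiter-Glo luminescence; 500-1,000 cells/well, 8- or 11-point titration, 48 h compound exposure at 37 degrees C, 5% CO2. Controls: DMSO neutral, bortezomib 2.3 µM final as positive.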

Experiment [5] is described as follows: qHTS of pediatric cancer cell lines to identify multiple opportunities for drug repurposing: Primary screen for A673 cells (AID 1347092). Further: nearly all actives have a fitted effect of over 45% in size. In a few lines: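 A673 cells (500-1,000 cells/well in growth media) were pre-incubated 5 h at 37 degrees C, then exposed to compounds for 48 h. Viability was read as CellTiter-Glo luminescence; concentration-response curves came directly from the primary screen.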

A short description of experiment [6]: qHTS of pediatric cancer cell lines to identify multiple opportunities for drug repurposing: Primary screen for SK-N-MC cells (AID 1347093). In a few lines:
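Metabolically active cells were quantified by ATP-dependent luminescence (CellTiter-Glo, 15 min at room temperature) following 48 h treatment. Cells had been plated at 500-1,000 per well and settled for 5 h beforehand.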

Experiment [7] can be described thus: qHTS of pediatric cancer cell lines to identify multiple opportunities for drug repurposing: Primary screen for BT-37 cells (AID 1347094). In short, it runs like this: (§2)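 CRCs from 8- or 11-point titrations (lowest final 0.59 nM NPC, 0.78 nM MIPE). Cell viability: CellTiter-Glo after 48 h incubation, 15 min room-temperature development, luminescence imaging.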

A short description of experiment [8]: qHTS of pediatric cancer cell lines to identify multiple opportunities for drug repurposing: Primary screen for NB-EBc1 cells (AID 1347095). In a few lines:
as §2

A short description of experiment [9]: qHTS of pediatric cancer cell lines to identify multiple opportunities for drug repurposing: Primary screen for TC32 cells (AID 1347089). Further: nearly all actives have a fitted effect of over 60% in size. In short, it runs like this: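 Luminescent CellTiter-Glo read-out of metabolically active TC32 cells after 48 h compound exposure. Primary: MIPE 11-point, 0.78 nM–46 µM; NPC 8-point, 0.59 nM–46 µM. Confirmatory: 11-point dilutions.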

The nature of experiment [10]: qHTS of pediatric cancer cell lines to identify multiple opportunities for drug repurposing: Primary screen for DAOY cells (AID 1347090). Further: nearly all actives have a fitted effect of over 55% in size. In a few lines: as §1

“And” between values parts separate entries of the source, which are not always exact repeats. Identical values can stand only once. Results filed as inconclusive are left out. The source made the active and inactive calls. Unless noted, the call rests on the fitted dose curve; in most records, active means well fitted curve in the direction sought with a large enough effect; inconclusive means small, poorly fitted or top-dose-only effect, or another doubt; inactive means no such curve, though single readings can be large; an effect the other way counts as inactive or inconclusive.
Potency means the concentration at half of the fitted maximal effect.

Consider `COC1=CC(=O)C[C@@H](C)[C@]12Oc1c(Cl)c(OC)cc(OC)c1C2=O`, for which the Potency entry in experiment [1] was “inactive”.

On to `Cc1sc2c(c1C)C(c1ccc(Cl)cc1)=N[C@@H](CC(=O)OC(C)(C)C)c1nnc(C)n1-2`, for which the Potency in experiment [2] is 2.43 µM (active); in experiment [1], 1.09 µM (active); in experiment [3] it was 0.385 µM (active); in experiment [4], 2.64 µM (active); in [5], 0.469 µM (active); in experiment [6], 0.118 µM (active). In addition, the Potency is 1.37 µM (active) in [7] and 4.18 µM (active) in experiment [8].

`CN1C[C@H](CNC(=O)OCc2ccccc2)C[C@@H]2c3cccc4c3c(cn4C)C[C@H]21`: the Potency entry in experiment [2], in experiment [1], in experiment [3], in [9], in experiment [10] and in [8] was “inactive” each time.

`O=c1[nH]c2ccccc2n1C1CCN(CCCC(c2ccc(F)cc2)c2ccc(F)cc2)CC1`: the Potency entry in experiment [2], in experiment [1] and in [9] was “inactive” throughout. The Potency in experiment [6] was 16.8 µM (active).

With `C=C(C)[C@H]1Cc2c(ccc3c2O[C@@H]2COc4cc(OC)c(OC)cc4[C@@H]2C3=O)O1`, the Potency was 2.17 µM (active) and 708 nM (active) in experiment [2]; 3.85 µM (active) in [1]; 1.67 µM (active) and 4.66 µM (active) in experiment [9]; 168 nM (active) and 296 nM (active) in experiment [10]; 106 nM (active) and 743 nM (active) in experiment [5]; 299 nM (active) and 590 nM (active) in experiment [6]. The Potency in experiment [7] is 777 nM (active) and 2.17 µM (active); in [8], 3.35 µM (active) and 2.64 µM (active).

In the case of `Cn1c(CCCC(=O)O)nc2cc(N(CCCl)CCCl)ccc21`, the Potency result in [2], in experiment [1], in experiment [3], in [9], in experiment [4] and in [5] was “inactive” in each case. The figures for the Potency in experiment [6] and in experiment [8] were 26.4 µM (active) and 2.64 µM (active), respectively.

With `Cc1ncc(CNC(=O)N(CCCl)N=O)c(N)n1`, the Potency entry in experiment [2], in experiment [1], in experiment [3], in experiment [10] and in experiment [8] was “inactive” throughout.

With `Clc1ccc(COC(Cn2ccnc2)c2ccc(Cl)cc2Cl)cc1` (stereo not drawn), the Potency entry in [2], in [1], in [3] and in experiment [9] was “inactive” in each case. In addition, the Potency in experiment [5] was 23.5 µM (active).

Regarding `CC(C)(C)NC(=O)[C@H]1CC[C@H]2[C@@H]3CC[C@H]4NC(=O)C=C[C@]4(C)[C@H]3CC[C@]12C`, the Potency entry in experiment [2] and in experiment [3] was “inactive” each time.

In the case of `Oc1cccc2cccnc12`, the Potency entry in [2], in experiment [1], in [3], in [9], in experiment [4] and in experiment [7] was “inactive” each time.

Take `C=CCN1CC[C@]23c4c5ccc(O)c4O[C@H]2C(=O)CC[C@@]3(O)[C@H]1C5`: the Potency result in experiment [2], in experiment [3], in experiment [9], in [10], in experiment [5] and in experiment [6] was “inactive” each time. For the same compound, the Potency entry in [8] was “inactive”.

In the case of `Cn1cnc([N+](=O)[O-])c1Sc1ncnc2nc[nH]c12`, the Potency in experiment [2] was 50.1 µM (active). Besides, the Potency result in [3] was “inactive”.

For `CCc1nn(CCCN2CCN(c3cccc(Cl)c3)CC2)c(=O)n1CCOc1ccccc1`, in experiment [1], the Potency entry is “inactive”.

Turning to `CC(O)(CS(=O)(=O)c1ccc(F)cc1)C(=O)Nc1ccc(C#N)c(C(F)(F)F)c1` (stereo not drawn), the Potency entry in experiment [2], in experiment [1], in experiment [3] and in experiment [7] was “inactive” throughout. Further, the Potency in experiment [10] was 2.96 µM (active); in [5], 1.18 µM (active); in experiment [6], 0.469 µM (active); in experiment [8], 3.32 µM (active).

Turning to `CC[C@H](C)C(=O)O[C@H]1C[C@@H](C)C=C2C=C[C@H](C)[C@H](CC[C@@H]3C[C@@H](O)CC(=O)O3)[C@H]21`, the Potency entry in [2] and in experiment [3] was “inactive” each time.

Regarding `O=C(c1ccc(OCCN2CCCCC2)cc1)c1c(-c2ccc(O)cc2)sc2cc(O)ccc12`, the Potency result in [1] is “inactive”.

As to `CO[C@]12CC[C@@]3(C[C@@H]1[C@](C)(O)C(C)(C)C)[C@@H]1Cc4ccc(O)c5c4[C@@]3(CCN1CC1CC1)[C@H]2O5`, in experiment [2], the Potency entry is “inactive”. The Potency was 48.1 µM (active) in [5] and 30.3 µM (active) in [6].

On to `O=C(O)C(=O)c1cn(Cc2ccccc2)c2ccc(-c3ccc(OC(F)(F)F)cc3)cc12`, for which the Potency result in [2], in experiment [1], in [3], in experiment [9], in [5] and in [7] was “inactive” throughout.

On to `C[C@@H]1O[C@@H](O[C@H]2C[C@@H](O)[C@]3(CO)[C@H]4[C@H](O)C[C@]5(C)[C@@H](C6=CC(=O)OC6)CC[C@]5(O)[C@@H]4CC[C@]3(O)C2)[C@H](O)[C@H](O)[C@H]1O`, for which the Potency in experiment [2] was 109 nM (active) and 44.7 nM (active); in experiment [1], 122 nM (active) and 89.1 nM (active); in [9], 131 nM (active) and 93.8 nM (active); in experiment [10], 29.6 nM (active) and 53.1 nM (active); in experiment [4], 18.7 nM (active) and 75 nM (active); in experiment [5], 46.9 nM (active) and 66.8 nM (active). For the same compound, the Potency in [6] is 16.6 nM (active) and 23.7 nM (active); in experiment [7], 15.3 nM (active) and 49 nM (active); in [8], 74.3 nM (active) and 266 nM (active).

As to `CC1=C2C[C@@H]3[C@@H](CC=C4C[C@@H](O)CC[C@@]43C)[C@@H]2CC[C@]12O[C@H]1C[C@H](C)CN[C@H]1[C@H]2C`, the Potency result in experiment [2], in experiment [1], in experiment [3], in experiment [9], in experiment [6] and in experiment [7] was “inactive” throughout.
